The source made the active and inactive calls.
Tests used:
[1] = A549 cell viability effects, profiling panel, calcein-AM fluorescence, 48 h, basal (AID 1162); conditions: higher = more signal
[2] = adipocyte viability effects, profiling panel, cell-based, 3T3-L1 adipocytes, calcein-AM fluorescence, 48 h, basal (AID 1163); conditions: 3T3-L1 adipocytes viability, higher = more signal
[3] = HepG2 cell viability effects, profiling panel, calcein-AM fluorescence, 48 h, basal (AID 1164); conditions: higher = more signal
[4] = MM1S cell viability effects, profiling panel, calcein-AM fluorescence, 48 h, basal (AID 1165); conditions: higher = more signal;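 note: viability of MM1S multiple myeloma cells under basal unstimulated conditions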
[5] = basal RPMI8226 viability, no added stimulus, profiling panel, cell-based, calcein-AM fluorescence, 48 h, PK04 Diversity Set (AID 1166); conditions: RPMI8226 myeloma viability, higher = more signal;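 note: cells grown under basal conditions without added stimulus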
[6] = basal HepG2 mitochondrial membrane potential changes, profiling panel, cell-based, JC-1 fluorescence, 24 h, 100 nL compound (AID 1167); conditions: higher = more signal
[7] = basal 3T3-L1 adipocyte mitochondrial potential changes, profiling panel, cell-based, JC-1 fluorescence, 3T3-L1 adipocytes, 24 h, 100 nL compound (AID 1168); conditions: JC-1 mitochondrial fluorescence, higher = more signal, called active from +8 up or from −8 down
[8] = basal RPMI8226 mitochondrial membrane potential changes, profiling panel, cell-based, JC-1 fluorescence, 24 h, 100 nL compound (AID 1169); conditions: RPMI8226 myeloma, JC-1 mitochondrial potential fluorescence, higher = more signal
[9] = basal MM1S mitochondrial membrane potential changes, profiling panel, cell-based, JC-1 fluorescence, 24 h, 100 nL compound (AID 1170); conditions: higher = more signal
[10] = A549 lung cancer cell viability effects, profiling panel, resazurin fluorescence, 24 h, PK04 Diversity Set (AID 1171); conditions: higher = more signal, called active from +8 up or from −8 down
Note: test concentration not given here.

SMILES | z-score [1] | z-score [2] | z-score [3] | z-score [4] | z-score [5] | z-score [6] | z-score [7] | z-score [8] | z-score [9] | z-score [10]
C[N+](C)(C)CCCCNC(=O)[C@H]1C[C@H]2C(=O)NCC(=O)N2[C@H]1c1cccc(OCCO)c1 | -0.471 | -0.387 | -0.347 | -0.0358 | 0.311 | -1.13 | -0.373 (inactive) | -0.074 | -0.314 | -0.0078 (inactive)
CCCC=C(CCC)[C@@H](NS(=O)(=O)c1ccc(C(F)(F)F)cc1)c1ccc(-c2ccccc2)cc1 | -0.91 | -0.988 | -0.396 | -0.5 | -2.65 | 0.285 | 0.33 (inactive) | 0.342 | -1.15 | 2.3 (inactive)
CCOC(=O)C[C@H]1[C@H](OC(=O)c2ccccc2-c2ccccc2)[C@@H](NC(=O)c2ccc(-c3ccccc3)cc2)c2cc(OCCCO)ccc2N1C(=O)Cc1ccc(OC)cc1 | -0.183 | -0.367 | 0.29 | 0.0542 | -0.997 | 0.181 | -0.421 (inactive) | -0.616 | 0.103 | 0.0911 (inactive)
C=CCN(C(=O)C1N(c2ccc(CCO)cc2)C(=O)C2C(C(=O)O)C3C=CC21O3)C(C)(C)C (stereo not given) | 0.478 | 1.86 | 0.134 | 1.69 | -0.265 | 0.556 | 2.37 (inactive) | 0.0149 | 1.08 | -1.3 (inactive)
C=CCC(OC(C)=O)[C@@H]1[C@@H](N(Cc2cccc3ccccc23)C(=O)c2ccc(C)cc2)c2cc(OCCCO)ccc2N1C(=O)c1ccc(-c2ccccc2)cc1 (stereo not given in full) | 1.1 | 0.719 | 1.47 | 1.07 | 0.783 | 3.02 | -0.0453 (inactive) | 0.456 | -0.848 | 0.417 (inactive)
COCCOC(=O)N1C(=O)[C@@]2(c3cc(C#CCNC(N)=O)ccc31)[C@H](C(=O)N1CCCCCCC1)[C@H]1C(=O)O[C@H](c3ccccc3)[C@H](c3ccccc3)N1[C@@H]2c1ccccc1OCCO | 1.01 | -0.177 | 1.04 | 1.38 | 0.767 | -1.3 | 0.315 (inactive) | -0.587 | -1.57 | -0.307 (inactive)
C[N+](C)(C)CCCCNC(=O)[C@@H]1C[C@@H]2C(=O)N3CCC[C@H]3C(=O)N2[C@@H]1c1cccc(OCCO)c1 | 0.668 | 1.05 | -0.954 | -0.732 | -0.179 | 0.428 | 0.971 (inactive) | 0.252 | 0.791 | -0.141 (inactive)
NC(=O)NCC#Cc1ccc2c(c1)[C@]1(C(=O)N2)[C@H](c2ccccc2OCCO)N2[C@H](c3ccccc3)[C@H](c3ccccc3)OC(=O)[C@H]2[C@@H]1C(=O)N1CCN(c2ncccn2)CC1 | -0.525 | 0.932 | 0.238 | 0.147 | 0.598 | -1.48 | 1.08 (inactive) | -0.356 | -0.293 | 0.157 (inactive)
COCCCNC(=O)[C@@H]1c2ccccc2C(=O)N(CC23CC4CC(CC(C4)C2)C3)[C@H]1c1ccc(CO)cc1 | 0.0071 | 1.3 | 0.0729 | -0.193 | -0.996 | 1.12 | -0.227 (inactive) | 0.0172 | 0.0814 | 0.729 (inactive)
C=CC[C@@]1(C(=O)NCC(O)CO)N=C(c2ccc(OCCCO)cc2)O[C@@H]1c1ccccc1CN=[N+]=[N-] (stereo not given in full) | 2.22 | 0.0076 | 0.816 | 0.92 | 0.0295 | 1.41 | 1.62 (inactive) | -0.153 | -0.873 | 0.047 (inactive)
CC/C=C/C(=O)N(C[C@@H]1CCCO1)[C@@H]1CC(C(=O)NCCO)=C[C@H](Oc2c(I)cc(CO)cc2OC)[C@H]1O | 1.65 | 0.407 | 0.362 | 0.0808 | 0.587 | 2.48 | 1.32 (inactive) | -0.0319 | 0.265 | 1.07 (inactive)
CCCC/C=C/[C@H]([C@@H](O)Cc1ccccc1)N(CC#Cc1ccccc1)Cc1ccccc1Br | 1.44 | -0.0982 | 0.632 | 0.558 | 0.0649 | 0.427 | 0.519 (inactive) | -0.462 | -0.435 | 2.84 (inactive)
COCCCNC(=O)[C@@]1(c2ccc([N+](=O)[O-])cc2)CC(=O)N(C2CCCCC2)[C@@H]1c1ccc(CO)cc1 | 0.286 | 0.0134 | 0.366 | -0.214 | -0.0968 | 0.437 | -0.605 (inactive) | 0.00327 | 0.509 | 0.902 (inactive)
CC(C)C[C@@H]1NC(=O)[C@H](CC(C)C)NC(=O)[C@@]23C(=O)N[C@@H](Cc4ccccc4)C2[C@H](C)[C@@]2(C)O[C@H]2C3/C=C/CC/C=C/CNC1=O (stereo not given in full) | -0.422 | 1.31 | -0.766 | -1.66 | -2.04 | 2.33 | -0.141 (inactive) | -0.366 | 0.19 | 1 (inactive)
CCOC(=O)C[C@H]1[C@H](OC(=O)Cc2ccc3c(c2)OCO3)[C@@H](NC(=O)c2ccc3ccccc3c2)c2cc(OCCCO)ccc2N1C(=O)Cc1ccc(OC)cc1 | 1.55 | 1.08 | 1.56 | 0.956 | 0.41 | 1.66 | -0.14 (inactive) | -0.384 | -1.1 | -0.654 (inactive)
COC(=O)C(CC#Cc1ccc2c(c1)[C@]1(C(=O)N2)[C@H](C(=O)N2CCCCCCC2)[C@H]2C(=O)O[C@H](c3ccccc3)[C@H](c3ccccc3)N2[C@@H]1c1ccc(O)cc1)C(=O)OC | 0.654 | 1.27 | 0.294 | -1.25 | -0.248 | -0.21 | -0.0509 (inactive) | 0.145 | -1.15 | -0.429 (inactive)

SMILES | z-score [1] | z-score [2] | z-score [3] | z-score [4] | z-score [5] | z-score [6] | z-score [7] | z-score [8] | z-score [9] | z-score [10]
CN1CCC(CCCO)=CC1C1CC1 (stereo not given) | 0.4 | 0.852 | -0.879 | -0.833 | 0.174 | 1.32 | 0.57 (inactive) | 0.201 | 0.389 | -0.0682 (inactive)
COCCOC(=O)N1C(=O)[C@@]2(c3cc(C#CCCO)ccc31)[C@H](c1ccc(O)cc1)N1[C@H](c3ccccc3)[C@H](c3ccccc3)OC(=O)[C@H]1[C@@H]2C(=O)Nc1nc2ccccc2s1 | 0.615 | 1.62 | -0.425 | -0.24 | -1.53 | -3.45 | -2.22 (inactive) | -0.684 | -1.11 | -0.192 (inactive)
C=CC[C@]1(C(=O)O)N=C(c2ccc(OCCCO)cc2)O[C@H]1c1ccccc1 | 0.0248 | 1.88 | 0.0696 | -0.394 | -0.512 | 0.801 | 0.0186 (inactive) | -0.755 | 1.29 | 0.692 (inactive)
C[C@]1(C(=O)NCCN2CCOCC2)c2ccccc2C(=O)N(Cc2ccccc2)[C@H]1c1ccc(CO)cc1 | 0.665 | -0.337 | -0.289 | 0.763 | -1.71 | 1.58 | -0.782 (inactive) | -0.0116 | -0.225 | 0.583 (inactive)
CO[C@H]1O[C@H](CO)[C@@H](OC(=O)Nc2ccc(Oc3ccccc3)cc2)[C@H](OC(=O)Nc2ccccc2-c2ccccc2)[C@H]1OC(=O)Nc1ccccc1-c1ccccc1 | -4.22 | 1.59 | -4.47 | -3.39 | -4.01 | -1.37 | 1.64 (inactive) | -0.646 | -1.81 | -4.85 (inactive)
COc1ccc(CCNC(=O)[C@@]2(c3ccc([N+](=O)[O-])cc3)CC(=O)N(C(C)C)[C@@H]2c2ccc(CO)cc2)cc1 | 0.755 | 1.52 | -0.627 | 0.701 | 0.159 | -0.0592 | -0.209 (inactive) | 1.05 | 0.323 | 0.1 (inactive)
Cc1ccc(S(=O)(=O)N[C@H]2COC(=O)CC=C[C@H](C)COC(=O)N[C@@H](C)C(=O)CC=C[C@@H]2C)cc1 | -0.235 | 0.538 | 0.984 | 0.399 | -0.558 | 1.27 | 0.946 (inactive) | -0.614 | 0.809 | 0.333 (inactive)
CC(=O)NCCCC[C@@H]1NC(=O)[C@@H]2C[C@H](C(=O)NCCCCCCN(C)C)[C@H](c3ccc(O)cc3)N2C1=O | -0.378 | 1.28 | -1.04 | -0.365 | 0.495 | 1.43 | 0.957 (inactive) | 0.641 | 0.925 | 0.318 (inactive)
COc1ccc(-c2cc3c(c(-c4ccccc4)n2)[Si](C(C)C)(C(C)C)O[C@H]3c2ccccc2)cn1 | 0.705 | -0.263 | 0.674 | -1.48 | -1.85 | -1.57 | -0.739 (inactive) | -0.707 | -0.225 | 1.51 (inactive)
CCCC[C@H]1OB(O)C[C@H]2C1=C(COC)C[C@H]1C(=O)N(Cc3ccccc3)C(=O)[C@H]12 | 0.485 | 0.938 | -0.0393 | 0.405 | -0.537 | 0.987 | 0.835 (inactive) | 0.361 | 1.46 | 0.272 (inactive)
CO[C@H]1COC(=O)CC=C[C@@H](C)COC(=O)[C@@H](C)NC(=O)CC=C[C@@H]1C | 0.43 | 0.688 | 1.37 | 0.344 | 0.615 | 1.24 | 1.87 (inactive) | -0.258 | 1.52 | 0.372 (inactive)
COc1ccc(C(O)C2C=CC3C(=O)N(C)C(=O)C3N2N2CCCCC2)cc1OCc1ccccc1 (stereo not given) | 0.138 | -0.393 | -0.888 | -0.25 | 0.0629 | -1.8 | -0.693 (inactive) | -0.813 | 0.536 | 2.31 (inactive)
O=C1c2ccccc2[C@](Cc2ccccc2I)(C(=O)NCc2ccccc2)[C@H](c2ccc(CO)cc2)N1Cc1ccccc1C(F)(F)F | 0.582 | 1.06 | 0.185 | -0.698 | 0.0474 | 1.11 | 0.789 (inactive) | 0.467 | 0.463 | 0.584 (inactive)
CN(C)c1ccc(C(O)C2C=CC3C(=O)NC(=O)C3N2Nc2ccc(Cl)cc2Cl)cc1 (stereo not given) | -0.602 | 0.117 | -0.675 | 0.463 | -0.792 | -1.26 | -1.06 (inactive) | -0.752 | 0.261 | -0.555 (inactive)
C[C@@H]1C=CCC(=O)OC[C@H]2O[C@@H](C=C[C@@H]2O)[C@H](C)C=CCC(=O)OC[C@H]2O[C@H]1C=C[C@@H]2O | -0.883 | 1.15 | 0.158 | 0.631 | -1.99 | 0.885 | 0.902 (inactive) | -0.744 | 0.92 | -0.573 (inactive)
